Our source for the inhibition values is ChEMBL document CHEMBL1961873, “Compounds: GSK PKIS; Assays: Nanosyn kinase panel” (2012).

A word on the inhibition: it is the drop in the measured response relative to a control, in per cent.

Test [1] has as its target Sphingosine kinase 1 (Homo sapiens) (UniProt Q9NYA1). The settings on record: at 1 µM.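 Further: mean SPHK1 inhibition value reported from the GSK PKIS kinase panel screen.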
The target in test [2] is T1, Sphingosine kinase 2 (Homo sapiens) (UniProt Q9NRA0).
T1 sequence (whole entry): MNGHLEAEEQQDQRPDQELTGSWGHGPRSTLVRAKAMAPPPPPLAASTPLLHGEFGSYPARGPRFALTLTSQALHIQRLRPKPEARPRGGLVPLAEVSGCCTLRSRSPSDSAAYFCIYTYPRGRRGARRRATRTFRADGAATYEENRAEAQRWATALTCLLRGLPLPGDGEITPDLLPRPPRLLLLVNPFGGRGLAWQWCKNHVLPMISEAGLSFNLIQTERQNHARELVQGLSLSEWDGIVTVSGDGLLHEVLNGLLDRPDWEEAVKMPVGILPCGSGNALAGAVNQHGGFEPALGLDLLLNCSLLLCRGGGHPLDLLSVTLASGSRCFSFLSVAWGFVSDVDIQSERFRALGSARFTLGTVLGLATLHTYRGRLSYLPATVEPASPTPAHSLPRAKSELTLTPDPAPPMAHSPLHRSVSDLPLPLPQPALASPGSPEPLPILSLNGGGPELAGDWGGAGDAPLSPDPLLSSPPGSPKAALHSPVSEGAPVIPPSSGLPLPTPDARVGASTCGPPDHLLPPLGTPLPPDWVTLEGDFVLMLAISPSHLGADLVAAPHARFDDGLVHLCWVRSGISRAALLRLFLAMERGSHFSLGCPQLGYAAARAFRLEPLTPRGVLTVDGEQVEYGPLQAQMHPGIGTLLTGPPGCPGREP
The settings on record: at 0.1 µM.

The target of test [3] is T1, Sphingosine kinase 2 (Homo sapiens). As to conditions: at 1 µM.
The target of test [4] is Casein kinase II subunit alpha (Homo sapiens) (UniProt P68400). The settings on record: at 0.1 µM.
Casein kinase II subunit alpha (Homo sapiens), sequence (P68400 whole entry, looked up): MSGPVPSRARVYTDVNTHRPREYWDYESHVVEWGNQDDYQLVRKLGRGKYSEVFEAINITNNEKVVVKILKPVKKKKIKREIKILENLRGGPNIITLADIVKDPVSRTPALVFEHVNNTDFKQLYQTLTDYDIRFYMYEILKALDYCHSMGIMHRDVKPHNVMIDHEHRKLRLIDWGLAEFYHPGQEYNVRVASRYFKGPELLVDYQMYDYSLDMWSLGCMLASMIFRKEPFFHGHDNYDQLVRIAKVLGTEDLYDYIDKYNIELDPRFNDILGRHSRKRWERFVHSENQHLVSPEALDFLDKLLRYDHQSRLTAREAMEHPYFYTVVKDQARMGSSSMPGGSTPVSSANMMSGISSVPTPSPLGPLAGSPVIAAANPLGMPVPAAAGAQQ
The target is the same in test [5]. As to conditions: at 1 µM.
Test [6] concerns the target T2, Inhibitor of nuclear factor kappa-B kinase subunit alpha (Homo sapiens) (UniProt O15111).
T2 sequence (whole entry): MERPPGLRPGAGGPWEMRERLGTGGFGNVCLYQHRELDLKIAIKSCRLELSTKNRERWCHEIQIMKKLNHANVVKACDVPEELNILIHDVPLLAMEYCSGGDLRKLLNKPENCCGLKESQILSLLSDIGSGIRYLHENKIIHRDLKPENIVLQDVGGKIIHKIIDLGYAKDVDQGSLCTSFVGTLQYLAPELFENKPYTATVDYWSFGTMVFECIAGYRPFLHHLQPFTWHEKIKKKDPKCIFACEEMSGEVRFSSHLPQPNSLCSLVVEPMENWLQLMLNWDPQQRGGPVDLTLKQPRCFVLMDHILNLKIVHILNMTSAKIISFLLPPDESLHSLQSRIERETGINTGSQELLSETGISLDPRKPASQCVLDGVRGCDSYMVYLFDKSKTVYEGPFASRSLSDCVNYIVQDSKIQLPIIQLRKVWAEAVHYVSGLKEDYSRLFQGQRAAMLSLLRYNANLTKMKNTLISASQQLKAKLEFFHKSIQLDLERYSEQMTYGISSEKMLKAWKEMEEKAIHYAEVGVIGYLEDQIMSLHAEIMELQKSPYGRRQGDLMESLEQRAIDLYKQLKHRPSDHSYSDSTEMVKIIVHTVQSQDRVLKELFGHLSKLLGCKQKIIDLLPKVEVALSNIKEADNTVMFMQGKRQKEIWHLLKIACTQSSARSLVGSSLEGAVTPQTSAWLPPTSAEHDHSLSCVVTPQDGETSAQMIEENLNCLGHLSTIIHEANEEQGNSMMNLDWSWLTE
The settings on record: at 0.1 µM.

The target in test [7] is T2, Inhibitor of nuclear factor kappa-B kinase subunit alpha (Homo sapiens). The settings on record: at 1 µM.
For test [8], the target named is T3, Inhibitor of nuclear factor kappa-B kinase subunit beta (Homo sapiens) (UniProt O14920).
T3 sequence (whole entry): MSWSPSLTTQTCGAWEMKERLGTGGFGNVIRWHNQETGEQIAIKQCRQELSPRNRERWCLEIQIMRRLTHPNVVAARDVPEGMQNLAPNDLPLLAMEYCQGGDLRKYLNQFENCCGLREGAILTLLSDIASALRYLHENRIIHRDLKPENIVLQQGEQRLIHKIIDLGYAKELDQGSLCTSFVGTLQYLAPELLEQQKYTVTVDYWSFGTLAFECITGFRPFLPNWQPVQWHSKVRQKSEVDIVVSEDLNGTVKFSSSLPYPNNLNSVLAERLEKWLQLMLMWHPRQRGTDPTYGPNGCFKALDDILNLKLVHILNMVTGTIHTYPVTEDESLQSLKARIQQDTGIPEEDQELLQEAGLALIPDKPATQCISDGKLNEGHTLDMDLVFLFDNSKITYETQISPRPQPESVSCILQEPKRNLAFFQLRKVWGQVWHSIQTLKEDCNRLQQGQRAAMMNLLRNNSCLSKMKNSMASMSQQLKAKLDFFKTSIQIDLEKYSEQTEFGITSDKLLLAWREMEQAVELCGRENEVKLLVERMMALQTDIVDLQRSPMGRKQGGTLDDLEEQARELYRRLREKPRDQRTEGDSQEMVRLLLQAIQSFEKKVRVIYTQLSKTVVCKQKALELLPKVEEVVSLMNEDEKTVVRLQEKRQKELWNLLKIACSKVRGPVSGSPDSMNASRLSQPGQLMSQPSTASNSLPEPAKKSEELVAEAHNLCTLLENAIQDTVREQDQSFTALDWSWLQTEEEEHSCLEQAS
As to conditions: at 0.1 µM.

The target of test [9] is T3, Inhibitor of nuclear factor kappa-B kinase subunit beta (Homo sapiens). As to conditions: at 1 µM.
Test [10] has as its target T4, Inhibitor of nuclear factor kappa-B kinase subunit epsilon (Homo sapiens) (UniProt Q14164).
T4 sequence (whole entry): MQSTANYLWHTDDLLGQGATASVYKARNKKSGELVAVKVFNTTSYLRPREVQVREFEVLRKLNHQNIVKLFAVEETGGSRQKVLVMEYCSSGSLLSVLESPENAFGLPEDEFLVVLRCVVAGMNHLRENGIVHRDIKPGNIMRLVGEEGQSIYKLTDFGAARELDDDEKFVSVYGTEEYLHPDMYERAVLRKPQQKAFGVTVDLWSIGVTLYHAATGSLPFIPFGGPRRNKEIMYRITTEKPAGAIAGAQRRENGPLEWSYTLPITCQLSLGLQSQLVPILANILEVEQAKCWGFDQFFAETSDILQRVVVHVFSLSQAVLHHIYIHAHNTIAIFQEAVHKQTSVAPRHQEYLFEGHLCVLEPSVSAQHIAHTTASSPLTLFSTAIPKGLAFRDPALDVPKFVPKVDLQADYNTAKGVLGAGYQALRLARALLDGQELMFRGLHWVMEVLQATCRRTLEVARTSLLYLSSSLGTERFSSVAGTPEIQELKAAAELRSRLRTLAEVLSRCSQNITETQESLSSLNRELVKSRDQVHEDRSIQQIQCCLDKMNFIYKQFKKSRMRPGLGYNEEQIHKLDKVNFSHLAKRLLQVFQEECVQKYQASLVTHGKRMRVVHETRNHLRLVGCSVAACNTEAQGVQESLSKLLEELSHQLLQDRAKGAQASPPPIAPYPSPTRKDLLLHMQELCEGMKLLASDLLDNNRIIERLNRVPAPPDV
As to conditions: at 0.1 µM.

Test [11] concerns the target T4, Inhibitor of nuclear factor kappa-B kinase subunit epsilon (Homo sapiens). The settings on record: at 1 µM.
For test [12], the target named is T5, Serine/threonine-protein kinase Nek1 (Homo sapiens) (UniProt Q96PY6).
T5 sequence (whole entry): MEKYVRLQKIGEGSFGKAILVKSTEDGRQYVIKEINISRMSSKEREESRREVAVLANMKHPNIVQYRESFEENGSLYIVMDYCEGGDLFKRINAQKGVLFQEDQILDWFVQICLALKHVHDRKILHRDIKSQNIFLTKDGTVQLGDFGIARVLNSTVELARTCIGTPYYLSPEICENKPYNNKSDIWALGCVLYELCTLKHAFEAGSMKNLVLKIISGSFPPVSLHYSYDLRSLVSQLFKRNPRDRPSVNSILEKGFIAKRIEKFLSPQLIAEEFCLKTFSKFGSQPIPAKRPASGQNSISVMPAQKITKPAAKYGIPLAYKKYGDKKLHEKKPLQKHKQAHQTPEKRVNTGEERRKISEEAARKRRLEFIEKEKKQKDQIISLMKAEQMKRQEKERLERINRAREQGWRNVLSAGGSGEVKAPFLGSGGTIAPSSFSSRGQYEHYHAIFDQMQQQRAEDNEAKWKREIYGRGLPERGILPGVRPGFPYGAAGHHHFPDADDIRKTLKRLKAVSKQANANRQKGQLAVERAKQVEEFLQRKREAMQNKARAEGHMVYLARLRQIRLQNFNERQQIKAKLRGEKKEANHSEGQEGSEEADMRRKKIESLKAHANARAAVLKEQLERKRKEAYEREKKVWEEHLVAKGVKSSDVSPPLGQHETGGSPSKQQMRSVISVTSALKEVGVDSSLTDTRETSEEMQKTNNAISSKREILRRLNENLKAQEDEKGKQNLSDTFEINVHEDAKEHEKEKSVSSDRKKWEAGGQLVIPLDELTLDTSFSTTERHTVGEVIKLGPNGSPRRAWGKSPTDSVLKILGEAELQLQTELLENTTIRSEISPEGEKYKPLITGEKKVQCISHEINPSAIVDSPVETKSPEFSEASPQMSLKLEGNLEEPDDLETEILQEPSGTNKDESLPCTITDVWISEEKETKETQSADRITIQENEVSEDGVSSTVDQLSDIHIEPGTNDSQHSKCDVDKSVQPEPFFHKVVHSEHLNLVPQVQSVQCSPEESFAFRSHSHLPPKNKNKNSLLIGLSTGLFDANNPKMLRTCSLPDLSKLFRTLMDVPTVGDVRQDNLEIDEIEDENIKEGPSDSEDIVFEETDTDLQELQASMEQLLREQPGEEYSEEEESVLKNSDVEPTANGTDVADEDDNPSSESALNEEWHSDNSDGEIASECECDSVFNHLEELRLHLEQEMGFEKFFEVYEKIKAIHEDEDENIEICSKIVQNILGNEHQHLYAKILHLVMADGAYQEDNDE
The settings on record: at 0.1 µM.

The target in test [13] is T5, Serine/threonine-protein kinase Nek1 (Homo sapiens). As to conditions: at 1 µM.
The target in test [14] is T6, Serine/threonine-protein kinase Nek2 (Homo sapiens) (UniProt P51955).
T6 sequence (whole entry): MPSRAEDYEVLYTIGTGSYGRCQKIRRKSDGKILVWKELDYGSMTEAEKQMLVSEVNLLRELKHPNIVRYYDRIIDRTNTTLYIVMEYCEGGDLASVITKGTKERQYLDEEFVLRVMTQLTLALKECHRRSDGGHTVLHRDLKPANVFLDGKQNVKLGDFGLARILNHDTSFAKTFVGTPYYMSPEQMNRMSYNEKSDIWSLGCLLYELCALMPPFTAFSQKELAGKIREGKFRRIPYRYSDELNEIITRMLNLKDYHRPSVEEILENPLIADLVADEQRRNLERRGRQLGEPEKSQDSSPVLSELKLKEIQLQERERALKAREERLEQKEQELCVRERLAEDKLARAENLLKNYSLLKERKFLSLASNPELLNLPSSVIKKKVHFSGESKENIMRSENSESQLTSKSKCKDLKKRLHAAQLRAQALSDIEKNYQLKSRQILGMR
As to conditions: at 0.1 µM.

Test [15] has as its target T6, Serine/threonine-protein kinase Nek2 (Homo sapiens). The settings on record: at 1 µM.
For test [16], the target named is Serine/threonine-protein kinase Nek6 (Homo sapiens) (UniProt Q9HC98). The settings on record: at 0.1 µM.
Serine/threonine-protein kinase Nek6 (Homo sapiens), sequence (Q9HC98 whole entry): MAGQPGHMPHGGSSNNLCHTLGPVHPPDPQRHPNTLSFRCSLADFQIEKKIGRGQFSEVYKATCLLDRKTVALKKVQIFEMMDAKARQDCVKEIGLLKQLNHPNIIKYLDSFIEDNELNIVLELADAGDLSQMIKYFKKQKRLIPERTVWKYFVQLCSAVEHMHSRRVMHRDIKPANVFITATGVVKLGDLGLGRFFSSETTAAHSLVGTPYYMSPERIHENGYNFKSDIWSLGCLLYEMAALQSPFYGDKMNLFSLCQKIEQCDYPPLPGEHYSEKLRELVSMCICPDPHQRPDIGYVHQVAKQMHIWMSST
Test [17] shares this target. The settings on record: at 1 µM.
For test [18], the target named is Serine/threonine-protein kinase Nek7 (Homo sapiens) (UniProt Q8TDX7). As to conditions: at 0.1 µM.
Serine/threonine-protein kinase Nek7 (Homo sapiens), sequence (Q8TDX7 whole entry, looked up): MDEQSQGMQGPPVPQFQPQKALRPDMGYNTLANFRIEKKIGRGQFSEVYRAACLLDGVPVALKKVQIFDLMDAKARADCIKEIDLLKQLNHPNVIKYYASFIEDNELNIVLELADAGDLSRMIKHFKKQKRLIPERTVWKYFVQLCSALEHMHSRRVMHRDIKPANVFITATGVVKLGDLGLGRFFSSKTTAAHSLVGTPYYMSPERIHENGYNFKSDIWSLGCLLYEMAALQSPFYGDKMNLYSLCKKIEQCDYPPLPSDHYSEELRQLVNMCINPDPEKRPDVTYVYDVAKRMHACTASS
Test [19] has the same target. As to conditions: at 1 µM.
Test [20] addresses T7, Serine/threonine-protein kinase Nek9 (Homo sapiens) (UniProt Q8TD19).
T7 sequence (whole entry): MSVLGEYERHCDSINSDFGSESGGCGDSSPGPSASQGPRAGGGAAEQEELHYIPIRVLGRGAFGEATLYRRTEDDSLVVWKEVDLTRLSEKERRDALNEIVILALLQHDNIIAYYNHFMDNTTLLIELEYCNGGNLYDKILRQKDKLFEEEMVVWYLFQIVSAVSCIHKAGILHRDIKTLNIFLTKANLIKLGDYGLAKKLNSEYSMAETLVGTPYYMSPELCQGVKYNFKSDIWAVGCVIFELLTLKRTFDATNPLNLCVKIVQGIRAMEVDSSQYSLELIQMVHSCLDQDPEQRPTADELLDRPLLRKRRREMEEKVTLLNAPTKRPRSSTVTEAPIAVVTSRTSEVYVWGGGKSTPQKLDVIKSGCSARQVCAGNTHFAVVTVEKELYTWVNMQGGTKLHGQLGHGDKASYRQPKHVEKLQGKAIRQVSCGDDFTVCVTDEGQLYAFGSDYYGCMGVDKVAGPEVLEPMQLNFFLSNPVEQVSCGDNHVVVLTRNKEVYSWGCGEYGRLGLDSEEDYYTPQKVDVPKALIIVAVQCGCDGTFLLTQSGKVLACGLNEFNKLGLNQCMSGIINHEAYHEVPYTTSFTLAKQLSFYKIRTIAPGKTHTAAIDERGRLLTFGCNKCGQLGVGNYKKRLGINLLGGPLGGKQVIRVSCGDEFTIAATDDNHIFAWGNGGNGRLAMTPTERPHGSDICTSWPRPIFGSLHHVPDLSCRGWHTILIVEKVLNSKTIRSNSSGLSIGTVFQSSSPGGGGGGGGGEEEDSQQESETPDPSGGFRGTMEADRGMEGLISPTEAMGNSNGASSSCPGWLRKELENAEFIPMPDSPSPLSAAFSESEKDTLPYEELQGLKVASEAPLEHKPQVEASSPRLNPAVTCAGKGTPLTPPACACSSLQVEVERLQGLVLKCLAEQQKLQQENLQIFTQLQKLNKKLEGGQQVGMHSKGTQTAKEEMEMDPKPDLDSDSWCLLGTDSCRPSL
The settings on record: at 0.1 µM.

Sphingosine kinase 1 (Homo sapiens), sequence (Q9NYA1 whole entry): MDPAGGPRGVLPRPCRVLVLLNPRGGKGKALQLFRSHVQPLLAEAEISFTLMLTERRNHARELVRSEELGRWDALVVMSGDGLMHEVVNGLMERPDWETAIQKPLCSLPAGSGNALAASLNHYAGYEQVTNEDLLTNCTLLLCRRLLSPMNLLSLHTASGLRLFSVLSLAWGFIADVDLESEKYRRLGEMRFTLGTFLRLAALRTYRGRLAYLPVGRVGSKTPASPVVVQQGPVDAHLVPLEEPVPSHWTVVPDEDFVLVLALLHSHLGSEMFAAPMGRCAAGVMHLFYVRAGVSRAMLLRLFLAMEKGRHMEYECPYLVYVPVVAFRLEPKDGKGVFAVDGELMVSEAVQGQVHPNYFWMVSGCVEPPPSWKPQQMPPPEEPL

Take `COc1ccc2ncn(-c3cc(O[C@H](C)c4ccccc4C(F)(F)F)c(C(N)=O)s3)c2c1`: the inhibition in test [1] was 2.4%; in test [2] it was -0.06%; in test [3] it was -2.97%; in test [4], -0.88%; in [5], 5.02%; in test [6] it was 3.24%. Besides, the inhibition in [7] was -5.63%; in test [8] it was -5.7%; in test [9] it was 1.93%; in test [10], -0.98%; in test [11] it was 1.28%; in [12] it was 8.29%. The inhibition is 43% in test [13]; 0.45% in [14]; 11.6% in test [15]; 0.31% in test [16]; -2.42% in [17]; 1.25% in [18]. The inhibition in test [19] came out at 0.51%; in [20], 35.9%.
